The text below walks through data of the supplement of paper PMC6555819.

The first test relates to PPARg:RXRa IVT, anti-PPARg (NR concentration 270 nM, RXRa partner concentration 90 nM). The test is described as follows: PBM binding z-score (relative to random genomic background probes); higher = stronger binding; sequences stand for … in GC…GCGATTGACAGCGTAGAATGAAGG
In outline: (§1)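 Ligand-free nuclear receptor dimers were bound for 1 h to custom Agilent 4×180K protein-binding microarrays. Detection used antibodies against each partner (one per run). Binding z-scores rest on regression-normalized fluorescence, with random background probes as the reference.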
In the case of CTACCAAAGTGAACAAGGTCGTTGATTACTATTC, the PBM binding z-score was found to be 0.473.

On to GCTAGTTGCTCAGTAAAAGGTCACACACCGGTCG, for which the PBM binding z-score turned out to be 1.7.

TCTCGGGGGACACGAAAGGTCAGAGCTCGACATC registered a PBM binding z-score of 4.33.

Regarding AGTCAAAGTTCATCTAGGTAACGTAAGATATGCT, the PBM binding z-score stood at 3.69.

On to ATATGTAGGTCACATCCGGGTCATTCAGGCTATG, for which the PBM binding z-score was found to be 8.92.

The sequence AGAATGAGGTTAAGAGCAGGGAAACAGAATACAT had a PBM binding z-score of 2.37.

As for GCTTACGGGTCAAAGGTTATAGCCTGAATAGAAT, the PBM binding z-score was determined as 6.32.

The sequence CAAGCTAGGTCACGAAAGGTCAAAGTCGAATGAC gave a PBM binding z-score of 6.14.

TAGCCTATGTCATGGGCCAGTATACCACGCGAAC came in with a PBM binding z-score of 0.165.

For CGTCCAAGGTCAGCAGGTCAGTGACAGCGACGTG, the PBM binding z-score turned out to be 3.56.

TCATATAGGTAAAGGTGAAAGTGGAACGATATGA registered a PBM binding z-score of 4.19.

ATCTCAAGGTAACCAAGTTCAGTGAATGCCGAAC registered a PBM binding z-score of 1.32.

CCTTACGGGTCAAGGTGATAGCACGGGTGGTACG registered a PBM binding z-score of 3.49.

Sequence ACAGACAGGTGAGTGAAGGTATCTCAGCTGGACG registered a PBM binding z-score of 0.541.

CAAACTAGGTCAAAGGTCCAAGTCGAGCCAACCA: the PBM binding z-score is 8.36.

In turn, ATATGTAGGTTAAGGGTCAGTCAGGTTGGTTCGC displayed a PBM binding z-score of 7.77.

Consider TCTGCTAGGTCAGTTGTTCAGCTAACGAGCTGCC, for which the PBM binding z-score worked out at 2.46.

AGTCAAAGTTCAGGAGGAGGTAACGTAAAGCACG displayed a PBM binding z-score of 2.24.

CCTTGCAGGCCAATCTGGGTCACTCAAGGCTTGA came in with a PBM binding z-score of 5.67.

With AGAACGAAGGCAATGAGTTGATAGCACGGGTGGC, the PBM binding z-score was -0.376.

Take AGTCAAAGTTCACTAGGTAACGTGAGATTCAGCT: the PBM binding z-score was determined as 4.98.

GTACCAAGGTGAATTGGTCGTTGATGAGTAGGCG displayed a PBM binding z-score of 1.85.

For TCTGCTAGGTCAGTTCGTCAGCTAACGAGCTGCC, the PBM binding z-score turned out to be 2.31.

Sequence CCTACTGGGGCAAAAAGGTCATTGATGCCGATAA yielded a PBM binding z-score of 5.48.

Turning to TTACCAAGGTGAAAGGTAGTTGATGCACGCCTTG, the PBM binding z-score amounted to 3.26.

On to TCAGACAGGTGAAGGTAACTTAGGTACGCAGTCG, for which the PBM binding z-score is 1.37.

GCTGCTAGGTCAGGTGGGTCAGCTAACGGGTACG showed a PBM binding z-score of 3.22.

The sequence TAGCCTAGCTCATTGGGCCAGTATAGTACGCATC returned a PBM binding z-score of -0.244.

Sequence AACACAGGGTCATCGTAGGCCAGAGTACGCACAG returned a PBM binding z-score of 3.46.

In the case of GTACCAAGGTGGATAGGTCGTTGATGAGTAGGCG, the PBM binding z-score is -0.0801.

Sequence ACTATTAGTTGAGACGAGGGTAACCGATAGGTTG had a PBM binding z-score of 0.339.

In turn, CGTCAAAGTTCTACTAAGGTAACGTAAAGCACGC displayed a PBM binding z-score of 0.848.

Take CGTCCAAGGTCAGAGGTCAGTGAAGAGATGACGG: the PBM binding z-score came out at 4.65.

GCTATTAATTGAAAGGGCAACCGAATGATTCTCG: the PBM binding z-score stood at 0.122.

As to GCATATAGGTAATACAAGGTGAACGTCCGATTGT, the PBM binding z-score was 3.63.

For CGTGCAAGGTCATAGGAGGTCAGTGAAGACAGAT, the PBM binding z-score turned out to be 4.74.

CAAACTAGGTCACCGGAAGGTCAAAGTCCGCATG returned a PBM binding z-score of 8.91.

Sequence TAGGCTAGGTCATGGGCCAGTATACCACGCGAAC had a PBM binding z-score of 3.61.

For CGTCCAAGGTCAGAGAGGTCAGGGAATGCCGAGT, the PBM binding z-score came to 3.4.

For AGAATGACGTTATTAAGATCAGGGAATTGCGGTC, the PBM binding z-score was -0.306.

In the next test the test system is PPARg DBDmut:RXRa IVT, anti-PPARg (DBD mutation: PPARg1 K132A/R137A, NR concentration 270 nM, RXRa partner concentration 90 nM). Described as above. In outline: as §1
The sequence CTACCAAAGTGAACAAGGTCGTTGATTACTATTC gave a PBM binding z-score of 0.238.

For the sequence GCTAGTTGCTCAGTAAAAGGTCACACACCGGTCG, the PBM binding z-score was -0.262.

In turn, TCTCGGGGGACACGAAAGGTCAGAGCTCGACATC registered a PBM binding z-score of 6.64.

The sequence AGTCAAAGTTCATCTAGGTAACGTAAGATATGCT returned a PBM binding z-score of 1.19.

In the case of ATATGTAGGTCACATCCGGGTCATTCAGGCTATG, the PBM binding z-score is 2.83.

With AGAATGAGGTTAAGAGCAGGGAAACAGAATACAT, the PBM binding z-score came out at 0.618.

Turning to GCTTACGGGTCAAAGGTTATAGCCTGAATAGAAT, the PBM binding z-score came out at 0.778.

As to CAAGCTAGGTCACGAAAGGTCAAAGTCGAATGAC, the PBM binding z-score worked out at 2.17.

Take TAGCCTATGTCATGGGCCAGTATACCACGCGAAC: the PBM binding z-score is -0.733.

The sequence CGTCCAAGGTCAGCAGGTCAGTGACAGCGACGTG had a PBM binding z-score of -0.271.

For TCATATAGGTAAAGGTGAAAGTGGAACGATATGA, the PBM binding z-score stood at 1.25.

The sequence ATCTCAAGGTAACCAAGTTCAGTGAATGCCGAAC had a PBM binding z-score of 0.386.

For CCTTACGGGTCAAGGTGATAGCACGGGTGGTACG, the PBM binding z-score is -0.115.

ACAGACAGGTGAGTGAAGGTATCTCAGCTGGACG had a PBM binding z-score of -0.168.

CAAACTAGGTCAAAGGTCCAAGTCGAGCCAACCA: the PBM binding z-score was determined as 1.57.

ATATGTAGGTTAAGGGTCAGTCAGGTTGGTTCGC gave a PBM binding z-score of 4.77.

For TCTGCTAGGTCAGTTGTTCAGCTAACGAGCTGCC, the PBM binding z-score is -0.0117.

Regarding AGTCAAAGTTCAGGAGGAGGTAACGTAAAGCACG, the PBM binding z-score amounted to 0.683.

For the sequence CCTTGCAGGCCAATCTGGGTCACTCAAGGCTTGA, the PBM binding z-score is 0.0467.

For the sequence AGAACGAAGGCAATGAGTTGATAGCACGGGTGGC, the PBM binding z-score was 0.0932.

The sequence AGTCAAAGTTCACTAGGTAACGTGAGATTCAGCT had a PBM binding z-score of 1.48.

With GTACCAAGGTGAATTGGTCGTTGATGAGTAGGCG, the PBM binding z-score amounted to 0.108.

The sequence TCTGCTAGGTCAGTTCGTCAGCTAACGAGCTGCC came in with a PBM binding z-score of 1.01.

The sequence CCTACTGGGGCAAAAAGGTCATTGATGCCGATAA yielded a PBM binding z-score of 0.778.

As for TTACCAAGGTGAAAGGTAGTTGATGCACGCCTTG, the PBM binding z-score was 0.619.

In the case of TCAGACAGGTGAAGGTAACTTAGGTACGCAGTCG, the PBM binding z-score came to 0.399.

Regarding GCTGCTAGGTCAGGTGGGTCAGCTAACGGGTACG, the PBM binding z-score amounted to 0.103.

In turn, TAGCCTAGCTCATTGGGCCAGTATAGTACGCATC displayed a PBM binding z-score of -0.824.

The sequence AACACAGGGTCATCGTAGGCCAGAGTACGCACAG returned a PBM binding z-score of 1.2.

Sequence GTACCAAGGTGGATAGGTCGTTGATGAGTAGGCG came in with a PBM binding z-score of -1.52.

Take ACTATTAGTTGAGACGAGGGTAACCGATAGGTTG: the PBM binding z-score was determined as 0.757.

In turn, CGTCAAAGTTCTACTAAGGTAACGTAAAGCACGC displayed a PBM binding z-score of 0.246.

Turning to CGTCCAAGGTCAGAGGTCAGTGAAGAGATGACGG, the PBM binding z-score is 0.388.

Regarding GCTATTAATTGAAAGGGCAACCGAATGATTCTCG, the PBM binding z-score was -0.051.

Regarding GCATATAGGTAATACAAGGTGAACGTCCGATTGT, the PBM binding z-score worked out at 0.578.

The sequence CGTGCAAGGTCATAGGAGGTCAGTGAAGACAGAT yielded a PBM binding z-score of 1.77.

As to CAAACTAGGTCACCGGAAGGTCAAAGTCCGCATG, the PBM binding z-score stood at 2.7.

As to TAGGCTAGGTCATGGGCCAGTATACCACGCGAAC, the PBM binding z-score stood at 1.69.

CGTCCAAGGTCAGAGAGGTCAGGGAATGCCGAGT yielded a PBM binding z-score of 0.15.

The sequence AGAATGACGTTATTAAGATCAGGGAATTGCGGTC gave a PBM binding z-score of 0.0629.
